Source: PubChem (several laboratories)
Shown are actives, neighbours in structure and some others; about 1.3% of the full set was active somewhere.
MOR-DOR ag: OPRM1-OPRD1 heterodimerization agonism | P35372+P41143 | cells, luminescence | activation, % at 9.3 µM | 0.3% of 340,000 active; in the data active = activation above about 18%
Target sequence (P35372 whole entry, looked up): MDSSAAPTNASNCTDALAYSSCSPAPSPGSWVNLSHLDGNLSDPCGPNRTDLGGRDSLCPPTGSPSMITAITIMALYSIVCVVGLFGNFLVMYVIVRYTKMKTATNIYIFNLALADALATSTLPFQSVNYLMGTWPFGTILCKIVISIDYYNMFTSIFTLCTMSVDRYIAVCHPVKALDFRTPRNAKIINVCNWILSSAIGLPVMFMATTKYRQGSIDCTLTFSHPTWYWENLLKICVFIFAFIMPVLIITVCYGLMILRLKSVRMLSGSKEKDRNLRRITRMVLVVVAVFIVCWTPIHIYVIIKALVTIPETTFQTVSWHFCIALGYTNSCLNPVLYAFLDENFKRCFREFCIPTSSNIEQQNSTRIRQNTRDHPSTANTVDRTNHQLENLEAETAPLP
Target sequence (P41143 whole entry, looked up): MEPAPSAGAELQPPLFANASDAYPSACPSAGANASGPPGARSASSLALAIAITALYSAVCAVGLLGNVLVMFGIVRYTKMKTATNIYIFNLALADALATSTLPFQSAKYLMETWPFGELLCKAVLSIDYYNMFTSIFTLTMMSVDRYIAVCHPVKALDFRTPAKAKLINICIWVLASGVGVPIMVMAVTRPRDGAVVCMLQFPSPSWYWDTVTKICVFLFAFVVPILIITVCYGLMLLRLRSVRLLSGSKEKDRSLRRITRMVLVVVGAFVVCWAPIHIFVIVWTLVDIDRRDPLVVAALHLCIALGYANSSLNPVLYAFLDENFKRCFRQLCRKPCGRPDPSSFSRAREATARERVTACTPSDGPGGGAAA
HTR5A ag: HTR5A agonism, opioid heterodimer counter-screen; P47898; HTR5A agonist assay, luminescence, cell-based; activation, % at 9.3 µM; 0.61% of 340,000 active; AID 504692; in the data active = activation mostly above about 9.5%, no sharp cut-off; inactive = mostly below about 7.6%
CR mimetic SO: caloric restriction mimetics inhibiting age-related superoxide in yeast | S. cerevisiae aged cells, superoxide DHE fluorescence; active compounds read low | superoxide response (% of plate mean), % at 10 µM | 0.18% of 330,000 active | AID 2690;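 active = superoxide response under a set limit, about three screen SD below normal, cut at about 65% in these data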;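 also: yeast aged for seven days with compound at 30 °C before DHE staining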
HTR5A inv ag: HTR5A inverse agonism, opioid heterodimer counter-screen. P47898. 0.083% of 340,000 active. HTR5A cell line, luminescence. inhibition, % at 9.3 µM; in the data active = inhibition mostly above about 23%, no sharp cut-off; inactive = mostly below about 18%
PvdQ acylase: blocks Pseudomonas aeruginosa PvdQ acylase activity; 0.063% of 340,000 active; purified PvdQ acylase, fluorescence plate reader; inhibition, % at 10 µM; in the data active = inhibition above about 30%, passing the limit was not always enough
MOR-DOR inv ag: inverse agonist of human OPRM1-OPRD1 heterodimerization; P35372+P41143; cell-based MOR-DOR heterodimer luminescence, inverse agonism; inhibition, % at 9.3 µM; 0.21% of 340,000 active; AID 504357; in the data active = inhibition above about 22%, passing the limit was not always enough
Of the large screens only hits and unclear results are named; the others gave an inactive call.

O=C(COC(=O)/C=C/c1cccc(Br)c1)NC1CCCCCC1	PvdQ acylase 42
CS(=O)(=O)N1CCN(c2ccc(NC(=O)c3ccc(-c4ccc(Cl)cc4)o3)cc2)CC1	HTR5A ag 11.8
CC(=O)Nc1ccc(S(=O)(=O)N2CCN=C2SCc2ccc(C)cc2)cc1	none
Cn1cc(/C=N/NC(=O)c2ccccc2O)c2ccccc21	HTR5A ag 10.4
CCC1Nc2ncnc(N3CCN(c4ccccn4)CC3)c2N(Cc2ccc(Cl)cc2)C1=O (stereo unspecified)	HTR5A inv ag 77, MOR-DOR inv ag 80
Cc1ccc(C(C)C)c(OCC(O)CN(C)Cc2ccccc2)c1 (stereo unspecified)	HTR5A ag 11.8
CC(/C=C/c1ccco1)=N\NC(=O)CNc1ccc2ccccc2c1	HTR5A ag 12
N#CC(Sc1ccccn1)c1ccc(Cl)cc1 (stereo unspecified)	PvdQ acylase 48
CC1(c2ccc3noc(-c4cccc(F)c4)c3c2)OCCO1	HTR5A ag 11
CC(C)(C)c1nn(-c2ccccc2)c2[nH]c(=O)c(CNCc3ccc4c(c3)OCO4)cc12	HTR5A ag 11.6
COc1ccc2nc(C)cc(NCc3ccc(F)cc3)c2c1	none
CC1(C)Cc2c(c(N3CCOCC3)nc3snc(NC(=O)c4ccccc4)c23)CO1	HTR5A ag 12
CCc1cccc(C)c1NC(=S)NCc1ccccc1	none
Oc1ccccc1-c1cc(C(F)(F)C(F)F)[nH]n1	HTR5A ag 11.4
Cc1noc(C)c1Cc1ccc(O)cc1	HTR5A ag 14
CC(NC(N)=O)C(=O)Nc1ccc(Cl)c(S(=O)(=O)Nc2ccc(Cl)cc2)c1 (stereo unspecified)	none
OCC1OC(n2cnc3c(/C=C(\O)c4ccccc4)ncnc32)C(O)C1O (stereo unspecified)	none (no result: CR mimetic SO)
O=C(Nc1ccccc1F)c1ccc(CNS(=O)(=O)c2cccc(C(F)(F)F)c2)cc1	HTR5A ag 12
CC(C)Oc1ccc(C(=O)Nc2ccc(Cl)c(S(=O)(=O)Nc3ccc(Cl)cc3)c2)cc1	HTR5A ag 12
O=C(Nc1ccc2oc(=O)ccc2c1)c1ccc(-c2ccccc2[N+](=O)[O-])o1	MOR-DOR ag 27, HTR5A ag 14
NC(=O)c1ccccc1OCC(=O)N1CCC(Cc2ccccc2)CC1	none
COc1ccc(NC(=O)C2CCCN(S(C)(=O)=O)C2)cc1OC (stereo unspecified)	none
Cc1nn(C)c(C(=O)N/N=C/c2ccc(Br)cc2)c1Cl	CR mimetic SO 61
CN1CCS/C1=C/C=C1/SC(=S)N(Cc2ccccc2)C1=O	none
CCN(CC(=O)Nc1ccccc1SC)Cc1nc2ccccc2c(=O)[nH]1	CR mimetic SO 62
Cc1cc(C)nc(NS(=O)(=O)c2ccc(NC(=O)c3ccc(N4C(=O)CCC4=O)cc3)cc2)n1	PvdQ acylase 44.1
CCOC(=O)N1CCN(c2nc3ccccn3c(=O)c2C=O)CC1	PvdQ acylase 31.2
O=C(CCN1C(=O)/C(=C/c2ccccc2F)SC1=S)NCCCN1CCOCC1	HTR5A ag 13
COc1cccc(C=NNc2nc3ccccc3s2)c1OC	HTR5A ag 9.7 (no result: CR mimetic SO)
CCCCOc1cccc(C2C(C(=O)c3ccc(C)o3)=C(O)C(=O)N2Cc2ccco2)c1 (stereo unspecified)	HTR5A ag 13
CC(C)(C)C(=O)NC(=S)NNC(=O)c1ccc(-c2ccccc2)cc1	HTR5A inv ag 87, MOR-DOR inv ag 30
CCCn1c(C)cc(C(=O)COC(=O)c2cc(S(=O)(=O)NCC(C)C)c(Cl)cc2Cl)c1C	HTR5A ag 13.5
Cn1cc(S(=O)(=O)NCc2ccc(F)cc2)c(=O)n(C)c1=O	none
CC(=O)c1c(C)n(CC(=O)NCc2ccco2)c2ccccc12	HTR5A ag 9.8
O=C(NCCN1CCCCC1)c1cc(OCC(F)(F)F)ccc1OCC(F)(F)F	HTR5A ag 10.4
O=c1[nH]cc(S(=O)(=O)Nc2ccc3c(c2)OCO3)c(=O)[nH]1	none
CC(NC(=O)COc1ccc(/C=N/NC(=O)CO)cc1)c1ccccc1 (stereo unspecified)	none
COc1ccc(CNS(=O)(=O)c2ccc(F)c(C(=O)Nc3ccccc3OC)c2)cc1	HTR5A ag 9.5
CCCc1nnc(NC(=O)CCC(=O)N2CCCCC2CC)s1 (stereo unspecified)	HTR5A ag 9.9
O=C1OC(N2CCN(C(=O)c3ccco3)CC2)c2ccccc21 (stereo unspecified)	HTR5A ag 9.9
CCCNC(=O)Cc1c(OC)ccc2cc(Br)ccc12	HTR5A ag 13
CCOC(=O)CCCn1ccc2cc(S(=O)(=O)N3CCCC3)ccc21	none
CCn1cc([N+](=O)[O-])c(C(=O)N2CCN(C(=O)c3ccco3)CC2)n1	HTR5A ag 14
Cc1ccc(NC(=O)C(C)OC(=O)c2n[nH]c3ccccc23)cc1 (stereo unspecified)	none
C=CCNC(=O)C1CC(=O)N(c2ccc(OCC(=O)Nc3ccc(C)cc3)cc2)C1 (stereo unspecified)	none
O=C(CNC1CCCCCC1)c1cccs1	MOR-DOR inv ag 32.8
O=C(COC(=O)/C=C/c1cccc(Br)c1)NC1CCCCC1	none
COc1ccc(N2CCN(C(=O)COC(=O)CNC(=O)c3ccc(C)cc3)CC2)cc1	none
CCCn1c(C(C)NS(=O)(=O)c2ccccc2)n[nH]c1=S (stereo unspecified)	none
O=C(COc1ccc2ccc(=O)oc2c1)OCc1ccccc1	HTR5A ag 12.4
Cc1ccc(S(=O)(=O)Nc2cccc3ncccc23)s1	MOR-DOR inv ag 44
COc1ccc(CN(CCC(c2ccccc2)c2ccc(OC(C)C)cc2)C(=O)CCl)cc1OC (stereo unspecified)	MOR-DOR ag 82, HTR5A ag 52
CCOC(=O)C1CCCN(C(=O)C2c3ccccc3Oc3ccccc32)C1 (stereo unspecified)	HTR5A ag 12
O=C1c2ccccc2-c2nnc(-c3ccc(O)cc3)cc21	none
COc1ccc(OC)c(C(=O)NC(CC(N)=O)c2ccc(N3CCCCCC3)c([N+](=O)[O-])c2)c1 (stereo unspecified)	none
COc1ccc(CCNC(=O)CCc2ccc(OC)cc2)cc1	none
O=C(c1ccccc1)N1CCN(c2ccccc2)CC1	none (no result: CR mimetic SO)
Cc1c(C(C)CCCO)oc(=O)c2c1Oc1c(C)c(C(C)C[C@H](C)O)oc(=O)c1C2 (stereo partly specified)	none
Clc1ccc(-c2cnnc(-c3ccccn3)n2)cc1	none
Cc1cc(NC(=S)N(Cc2ccc(Br)cc2)Cc2ccc(C(=O)O)cc2)ccc1Cl	HTR5A ag 12
CCOC(=O)C1(CCOc2ccccc2)CCN(Cc2ccc(O)c(Cl)c2)CC1	none
CCCn1nc([N+](=O)[O-])c(C(C#N)c2nc3ccccc3o2)c(Cl)c1=O (stereo unspecified)	none
